Screens (PubChem BioAssay)
Rows were chosen to be rich in hits. Some 9.3% of all compounds tested hit in one or more screens of this group.
FLuc counter: firefly luciferase modulation, counter-screen for miR-21 project | Potency, µM (top dose mostly 57.5 µM), for the others: top-dose activity change, negative = inhibition, actives largely listed as inhibitors | P08659 | actives 6.9% (n = 360,000) | AID 588342 | purified FLuc, Km substrates, luminescence inhibition;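 also: plate controls were vehicle for no effect and reference inhibitor for full effect; nearly all actives have a fitted effect of over 55% in size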
Target sequence (P08659 whole entry, looked up): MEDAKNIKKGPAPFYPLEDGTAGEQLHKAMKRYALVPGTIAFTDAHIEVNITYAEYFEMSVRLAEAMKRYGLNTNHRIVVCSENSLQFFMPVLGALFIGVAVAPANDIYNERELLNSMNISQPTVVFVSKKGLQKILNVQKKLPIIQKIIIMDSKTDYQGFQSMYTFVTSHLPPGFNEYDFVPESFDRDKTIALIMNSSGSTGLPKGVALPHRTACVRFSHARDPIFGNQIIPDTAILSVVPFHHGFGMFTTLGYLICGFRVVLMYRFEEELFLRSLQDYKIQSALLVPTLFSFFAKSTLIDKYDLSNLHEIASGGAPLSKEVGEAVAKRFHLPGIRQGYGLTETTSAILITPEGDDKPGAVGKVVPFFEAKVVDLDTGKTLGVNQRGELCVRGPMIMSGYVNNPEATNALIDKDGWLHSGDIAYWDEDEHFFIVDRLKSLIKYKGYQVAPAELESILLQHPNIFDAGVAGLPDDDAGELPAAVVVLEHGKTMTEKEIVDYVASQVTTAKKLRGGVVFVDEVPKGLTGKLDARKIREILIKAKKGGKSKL
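Purified P. pyralis luciferase (10nM final) with 10uM D-luciferin and 10uM ATP (Km levels) in 50mM Tris acetate pH 7.5, 10mM Mg acetate, 0.01% Tween-20, 0.05% BSA; qHTS 6-point titration, ~60 µM downward; luminescence read.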
SMN2 splice enh: increases expression of the SMN2 splice variant; HEK293 SMN2-luciferase splicing reporter, luminescence, 30-36 h; Potency, µM (highest dose often 46.1 µM), inactives show top-dose activity change, positive = activation, hits mostly activators; actives 2.8% (n = 210,000); AID 1458; also: % of control where 0% means no effect; nearly all actives have a fitted effect of over 55% in size
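HEK293 cells carry an SMN2 […]–luciferase reporter in which exon 7 inclusion puts luciferase in frame. Cells were plated 10-12 h before compound addition, then incubated 30-36 h at 37C. ONE-Glo luminescence was read; sodium butyrate at 4.5 mM final served as control.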
ELG1 repair inh: blocks ELG1-dependent DNA repair in HEK293T cells | HEK293T ELG1-luciferase reporter, luminescence, 16 h; DNA damage induced by 5-fluorouridine | Potency, µM (highest dose often 46.1 µM), for inactives: at the highest dose activity change, negative = inhibition, hits mostly inhibitors | actives 2.3% (n = 330,000); also: % is scaled to controls: 0 for no effect and ±100 for the full control effect; nearly all actives have a fitted effect of over 55% in size
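Overnight (16 hr) co-exposure of 2,000 cells/well to 5-fluorouridine and compound at 37 °C preceded detection. Luciferase was quantified via ONE-Glo luminescence; loss of signal denotes inhibition.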
Rab9 prom act: activators of Rab9 promoter | Huh7 Rab9 promoter-luciferase reporter, luminescence, 24 h | Potency, µM (doses to about 9.22 µM), without a hit: at the highest dose activation, negative = inhibition, actives largely listed as activators | actives 2.8% (n = 320,000); also: % of control where 0% means no effect; nearly all actives have a fitted effect of over 60% in size
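Quantitative HTS format; Huh7 Rab9-luciferase reporter cells (1500/well) receive compound 2 h post-plating, incubate 24 h at 37 °C, then get luciferase reagent for 10 min before luminescence reading.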
ELG1 genotox: inducers of genotoxicity in HEK293T ELG1-luciferase cells; HEK293T ELG1-luciferase reporter, luminescence, 16 h; Potency, µM (top dose mostly 46 µM), for the others: at the top dose activity change, positive = activation, most hits filed as activators; actives 1.3% (n = 330,000); also: % of control where 0% means no effect; nearly all actives have a fitted effect of over 60% in size
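HEK293T cells expressing luciferase-tagged ELG1 were exposed to compound or DMSO vehicle for 16 hr at 37 °C and 5% CO2. Luciferase activity was then measured with ONE-Glo after 30 min at room temperature.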
NPC1 prom act: activates the NPC1 promoter; Huh7 NPC1 promoter luciferase reporter, 24 h; Potency, µM (highest dose often 9.22 µM), inactives show at the highest dose activation, usual class: activators; actives 2.4% (n = 320,000); AID 485313; also: % of control where 0% means no effect; nearly all actives have a fitted effect of over 60% in size
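Compounds in DMSO were transferred onto Huh7 NPC1-luciferase reporter cells pre-incubated 2 h; after 24 h at 37 °C, Amplite reagent was dispensed and luminescence recorded 10 min later.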
* marks the source's active call; other numbers are inactive results. Calls follow the shape of the dose curve; as a rule, active = well fitted curve in the direction sought with a large enough effect; inconclusive = small, poorly fitted or top-dose-only effect, or another doubt; inactive = no such curve, though single readings can be large; an effect the other way counts as inactive or inconclusive. Potency is read from the fitted curve at half-maximal effect.

O=C(Cc1ccccc1)Nc1ccc(Cl)cn1 was read as FLuc counter -10.6%, ELG1 repair inh inconclusive, Rab9 prom act 18.6%, ELG1 genotox inconclusive and NPC1 prom act -0.4%.
For COc1ccc(C2CC(c3ccccc3)=NN2c2ccc(S(N)(=O)=O)cc2)cc1OC (configuration not stated) the results were FLuc counter -0.7%, SMN2 splice enh -0.6%, ELG1 repair inh -20.4%, Rab9 prom act -2.5%, ELG1 genotox 0.7% and NPC1 prom act -5.2%.
For NNC(=O)c1ccc2nc(-c3ccc(Br)cc3)cn2c1 the results were FLuc counter 9.53µM*, SMN2 splice enh 11.2µM*, ELG1 repair inh inconclusive, Rab9 prom act 0.501µM*, ELG1 genotox inconclusive and NPC1 prom act 0.398µM*.
Screening Cc1nn(-c2ccc(N3CCCCC3)nn2)c(C)c1CCC(=O)Nc1cc(F)ccc1F returned FLuc counter 4.78µM*, ELG1 repair inh 0.4%, Rab9 prom act inconclusive, ELG1 genotox 3.3% and NPC1 prom act inconclusive.
`CNC(=O)c1cc2c(ccc3ccccc32)o1` gave FLuc counter 19µM*, SMN2 splice enh 29.4%, ELG1 repair inh inconclusive, Rab9 prom act inconclusive, ELG1 genotox inconclusive and NPC1 prom act inconclusive.
Cc1[nH]c2ccc3ncccc3c2c1C was read as FLuc counter 21.3µM*, SMN2 splice enh -30.4%, ELG1 repair inh 2.5%, Rab9 prom act 3.4%, ELG1 genotox 2.5% and NPC1 prom act 1.0%.
For Cc1ccc(NC(=O)c2cc(CC(C)C)nc3ccccc23)cc1 the results were FLuc counter -7.8%, ELG1 repair inh 20.6µM*, Rab9 prom act -2.7%, ELG1 genotox 0.8% and NPC1 prom act -3.7%.
Screening O=C1CC(c2ccccc2C(F)(F)F)c2c(c3ccccc3[nH]c2=O)O1 (configuration not stated) returned FLuc counter -1.8% and SMN2 splice enh 7.6%.
`N#Cc1ccc(C(=O)Nc2nnc(-c3ccco3)o2)cc1` gave FLuc counter inconclusive, SMN2 splice enh -28.8%, ELG1 repair inh 16.4µM*, Rab9 prom act 8.0%, ELG1 genotox -0.7% and NPC1 prom act 1.7%.
`COc1cccc(NC(=O)C2CCN(C(=O)N3CC(C)Oc4ccccc43)CC2)c1` (configuration not stated) gave FLuc counter -6.0%.
For COc1ccccc1CNn1c(-c2cccc(C)c2)nc2ccccc2c1=O the results were FLuc counter 5.0%, SMN2 splice enh -0.4%, ELG1 repair inh inconclusive, Rab9 prom act -2.8%, ELG1 genotox -13.3% and NPC1 prom act -0.5%.
`CSc1cccc(NS(=O)(=O)c2cccs2)c1` gave FLuc counter 1.7%, SMN2 splice enh 13.0%, ELG1 repair inh 5.2%, Rab9 prom act 0.7%, ELG1 genotox -4.4% and NPC1 prom act 1.1%.
For COC(=O)N/N=C(\C)c1ccc(-n2ccnc2)cc1 the results were FLuc counter -12.9%, SMN2 splice enh 13.7%, ELG1 repair inh inconclusive, Rab9 prom act 17.3%, ELG1 genotox 5.4% and NPC1 prom act -3.7%.
Screening Nc1nnc(SCC(=O)c2ccc3ccccc3c2)s1 returned FLuc counter 19µM*, SMN2 splice enh inconclusive, ELG1 repair inh inconclusive, Rab9 prom act 3.98µM*, ELG1 genotox 11.6µM* and NPC1 prom act 4.47µM*.
For O=C(COc1ccccc1)Nc1nccs1 the results were FLuc counter 10.7µM*, SMN2 splice enh 5.01µM*, ELG1 repair inh inconclusive, Rab9 prom act 3.55µM*, ELG1 genotox inconclusive and NPC1 prom act 1µM*.
Cc1ccc(-n2c(=O)[nH]c3sc4c(c3c2=O)CCNC4)cc1C was read as FLuc counter 2.3% and SMN2 splice enh -12.1%.
For CCOc1ccc(-c2nc(CCl)cs2)cc1 the results were FLuc counter 3.01µM*, SMN2 splice enh inconclusive, ELG1 repair inh inconclusive, Rab9 prom act 2.24µM*, ELG1 genotox inconclusive and NPC1 prom act inconclusive.
For COc1ccccc1NC(=O)c1cc(-c2ccc(C)o2)nc2ccccc12 the results were FLuc counter 7.57µM*, ELG1 repair inh 1.2%, Rab9 prom act 13.4%, ELG1 genotox -0.9% and NPC1 prom act -1.3%.
For Cc1nc2ccccc2c(=O)n1/N=C/c1cccs1 the results were FLuc counter -16.9%, SMN2 splice enh 7.9%, ELG1 repair inh inconclusive, Rab9 prom act inconclusive, ELG1 genotox 0.6% and NPC1 prom act 11.5%.
For CCCCN(C(=O)c1cnccn1)c1c(N)n(CCC)c(=O)[nH]c1=O the results were ELG1 repair inh 0.0% and ELG1 genotox 3.9%.
`O/N=C/c1ccc2cccc(O)c2n1` gave FLuc counter inconclusive, ELG1 repair inh 0.0%, Rab9 prom act -3.8%, ELG1 genotox -3.6% and NPC1 prom act 1.0%.
COc1cccc(C(=O)Nc2nc3ccccc3s2)c1 was read as FLuc counter 2.13µM*, ELG1 repair inh inconclusive, Rab9 prom act 2µM*, ELG1 genotox 4.11µM* and NPC1 prom act 3.55µM*.
O=C(c1ccco1)N1CCCC(Nc2ccc3c(c2)OCCO3)C1 (configuration not stated) was read as FLuc counter 23.9µM*, ELG1 repair inh inconclusive, Rab9 prom act inconclusive, ELG1 genotox inconclusive and NPC1 prom act inconclusive.
`Cc1ccc(C2=CC(c3ccccc3C)n3c(nc4ccccc43)N2)cc1` (configuration not stated) gave FLuc counter 6.01µM*.
Screening CCOc1ccc(NC(=O)Cn2nnc(-c3ccc(C(N)=O)cc3)n2)cc1S(=O)(=O)N1CCCC1 returned FLuc counter 6.75µM*, ELG1 repair inh inconclusive, Rab9 prom act 13.1%, ELG1 genotox 25.0% and NPC1 prom act -2.9%.
`CCOC(=O)Cc1ccc(NC(=O)N2CCOc3ccc(C)cc32)cc1` gave FLuc counter 2.6%.
Cn1cccc1C(=O)C(=O)Nc1ccc(Cl)cc1 was read as FLuc counter 1.9µM*, SMN2 splice enh 10µM*, ELG1 repair inh inconclusive, Rab9 prom act 0.501µM*, ELG1 genotox inconclusive and NPC1 prom act 0.794µM*.
